Results from PubChem BioAssay (NCI).
The panel holds about 83,000 compounds, 20% with a hit somewhere; the sample as a whole holds those more often.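 How to read the values: 0–100, growth inhibition (40 = 60% inhibited); 0, no net growth; -100 to 0, cell death (-40 = 40% of starting cells died; -100 = all dead).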 Calls of active or inactive are those of the source. The calls were made as follows: active = growth percent below 10; inactive = the rest.

Legend:
Assay in all cases: NCI-60 one-dose screen, 48 h (100 = growth as untreated, 0 = no growth, -100 = all killed)
Details in all cases: 10 µM unless noted
SK-MEL-2 melanoma = tested on: SK-MEL-2 melanoma
EKVX NSCLC = tested on: EKVX NSCLC
SN12C renal = tested on: SN12C renal
UO-31 renal = tested on: UO-31 renal
TK-10 renal = tested on: TK-10 renal
ACHN renal = tested on: ACHN renal
A498 renal = tested on: A498 renal
CCRF-CEM leukemia = tested on: CCRF-CEM leukemia
RPMI-8226 leukemia = tested on: RPMI-8226 leukemia
OVCAR-8 ovarian = tested on: OVCAR-8 ovarian
OVCAR-5 ovarian = tested on: OVCAR-5 ovarian
OVCAR-4 ovarian = tested on: OVCAR-4 ovarian
SK-OV-3 ovarian = tested on: SK-OV-3 ovarian
IGROV1 ovarian = tested on: IGROV1 ovarian
OVCAR-3 ovarian = tested on: OVCAR-3 ovarian
HS 578T breast = tested on: HS 578T breast
NCI/ADR-RES ovarian = tested on: NCI/ADR-RES ovarian
MOLT-4 leukemia = tested on: MOLT-4 leukemia
SR leukemia = tested on: SR leukemia

Measured: growth

O=C(CNc1cccnc1)Nc1ccc(C(=O)/C=C/c2ccc(Cl)cc2)cc1
inactive: SK-MEL-2 melanoma 84.4% | EKVX NSCLC 95% | SN12C renal 88.7% | UO-31 renal 77.7% | TK-10 renal 106% | ACHN renal 101% | A498 renal 86.9% | CCRF-CEM leukemia 26.6% | RPMI-8226 leukemia 21.7% | OVCAR-8 ovarian 98.1% | OVCAR-5 ovarian 92.7% | OVCAR-4 ovarian 87.1% | SK-OV-3 ovarian 111% | IGROV1 ovarian 95.1% | OVCAR-3 ovarian 89.8% | HS 578T breast 82.1% | NCI/ADR-RES ovarian 98%

Cc1cc(NCCN(C(C)C)C(C)C)nc(/N=C(\N)Nc2ccc(Cl)c(C(F)(F)F)c2)n1
active: SK-MEL-2 melanoma -89.4% | EKVX NSCLC -17.5% | SN12C renal -45.6% | UO-31 renal -90.9% | TK-10 renal -80.6% | ACHN renal -81.1% | A498 renal -88.8% | CCRF-CEM leukemia -68% | MOLT-4 leukemia -69.2% | RPMI-8226 leukemia -65.7% | OVCAR-8 ovarian -79.2% | OVCAR-5 ovarian -55.5% | OVCAR-4 ovarian -68.2% | SK-OV-3 ovarian -82% | OVCAR-3 ovarian -73.6% | HS 578T breast -48.5% | NCI/ADR-RES ovarian -41.1%

COc1ccccc1N1CCN(CCCOc2ccc(OCCCN3CCN(c4ccccc4OC)CC3)c(C(=O)c3cc(OC)c(OC)c(OC)c3)c2)CC1
inactive: SK-MEL-2 melanoma 97.2% | EKVX NSCLC 88.8% | SN12C renal 110% | UO-31 renal 102% | TK-10 renal 123% | ACHN renal 157% | A498 renal 122% | MOLT-4 leukemia 98.1% | SR leukemia 99.7% | RPMI-8226 leukemia 155% | OVCAR-8 ovarian 105% | OVCAR-5 ovarian 109% | OVCAR-4 ovarian 109% | SK-OV-3 ovarian 100% | IGROV1 ovarian 122% | HS 578T breast 106% | NCI/ADR-RES ovarian 105%

CCc1c2cc(Cl)ccc2n2cc(Cc3ccccc3)[nH]c(=O)c12
inactive: SK-MEL-2 melanoma 97.5% | EKVX NSCLC 101% | SN12C renal 101% | UO-31 renal 82.3% | TK-10 renal 120% | ACHN renal 93.3% | A498 renal 102% | CCRF-CEM leukemia 93.9% | RPMI-8226 leukemia 110% | OVCAR-8 ovarian 99.1% | OVCAR-5 ovarian 93.9% | OVCAR-4 ovarian 102% | SK-OV-3 ovarian 103% | IGROV1 ovarian 90.5% | OVCAR-3 ovarian 99.2% | HS 578T breast 87.4% | NCI/ADR-RES ovarian 100%

C=C1C(=O)O[C@H]2[C@H]1CC/C(COC(=O)c1cc(OC)c(OC)c(OC)c1)=C\CC[C@@]1(C)O[C@@H]21
active: SK-MEL-2 melanoma -39.4% | EKVX NSCLC -70.6% | SN12C renal -5.94% | UO-31 renal -99% | TK-10 renal -64.4% | ACHN renal -87.7% | MOLT-4 leukemia -14.8% | SR leukemia -13.2% | RPMI-8226 leukemia -36.2% | OVCAR-8 ovarian -45.7% | OVCAR-5 ovarian -12.4% | IGROV1 ovarian -8.27% | OVCAR-3 ovarian -69.8%
inactive: A498 renal 59.8% | OVCAR-4 ovarian 20.1% | SK-OV-3 ovarian 97.6% | HS 578T breast 32.9% | NCI/ADR-RES ovarian 10.9%

Oc1ccc(O)c(-[n+]2ccccc2)c1
inactive: SK-MEL-2 melanoma 101% | EKVX NSCLC 105% | SN12C renal 98.1% | UO-31 renal 94% | TK-10 renal 100% | ACHN renal 107% | A498 renal 108% | MOLT-4 leukemia 91.9% | RPMI-8226 leukemia 99.7% | OVCAR-8 ovarian 99.5% | OVCAR-5 ovarian 108% | OVCAR-4 ovarian 108% | SK-OV-3 ovarian 98.7% | IGROV1 ovarian 107% | OVCAR-3 ovarian 109% | HS 578T breast 96% | NCI/ADR-RES ovarian 108%

CCCc1nn2c(CCC(=O)c3nc4ccc([N+](=O)[O-])cc4[nH]3)nnc2s1
inactive: SK-MEL-2 melanoma 87.5% | EKVX NSCLC 95.6% | SN12C renal 101% | UO-31 renal 80.7% | TK-10 renal 133% | ACHN renal 102% | A498 renal 123% | CCRF-CEM leukemia 109% | RPMI-8226 leukemia 133% | OVCAR-8 ovarian 109% | OVCAR-5 ovarian 97.5% | OVCAR-4 ovarian 100% | SK-OV-3 ovarian 110% | IGROV1 ovarian 101% | OVCAR-3 ovarian 109% | HS 578T breast 91.1% | NCI/ADR-RES ovarian 104%

CC1(C)Cc2c(Br)c(Br)c(Br)c(OCC(O)CN3CCN(c4ccccn4)CC3)c2O1 (centres undefined)
active: CCRF-CEM leukemia -14.3%
inactive: SK-MEL-2 melanoma 77.1% | EKVX NSCLC 95.3% | SN12C renal 106% | UO-31 renal 47.7% | TK-10 renal 66% | ACHN renal 85.8% | A498 renal 96.2% | MOLT-4 leukemia 52.9% | RPMI-8226 leukemia 52.1% | OVCAR-8 ovarian 88.6% | OVCAR-5 ovarian 102% | OVCAR-4 ovarian 112% | SK-OV-3 ovarian 102% | HS 578T breast 89.2% | NCI/ADR-RES ovarian 75.3%

COc1ccc(C2=NN(C(=O)COc3ccc(Cl)cc3)C(O)(c3cc(F)c(Cl)cc3Cl)C2)cc1 (centres undefined)
inactive: SK-MEL-2 melanoma 99.2% | EKVX NSCLC 80.5% | SN12C renal 119% | UO-31 renal 74.7% | TK-10 renal 89.5% | ACHN renal 104% | A498 renal 95.3% | MOLT-4 leukemia 77.3% | SR leukemia 17% | RPMI-8226 leukemia 80.9% | OVCAR-8 ovarian 91% | OVCAR-5 ovarian 96.6% | OVCAR-4 ovarian 98.8% | SK-OV-3 ovarian 94.6% | IGROV1 ovarian 60.4% | HS 578T breast 102% | NCI/ADR-RES ovarian 99%

CCCOC(=O)c1ccc([N+](=O)[O-])o1
inactive: SK-MEL-2 melanoma 102% | EKVX NSCLC 112% | SN12C renal 103% | UO-31 renal 96.2% | TK-10 renal 104% | ACHN renal 105% | CCRF-CEM leukemia 97.4% | RPMI-8226 leukemia 97.5% | OVCAR-8 ovarian 109% | OVCAR-5 ovarian 99.5% | OVCAR-4 ovarian 95.1% | SK-OV-3 ovarian 113% | IGROV1 ovarian 102% | OVCAR-3 ovarian 123% | NCI/ADR-RES ovarian 104%

O=C(Nc1cccc([N+](=O)[O-])c1)c1ccc2ccccc2c1O
inactive: SK-MEL-2 melanoma 44.1% | EKVX NSCLC 51.9% | SN12C renal 50.5% | UO-31 renal 49.8% | TK-10 renal 91.5% | ACHN renal 77.6% | A498 renal 41.9% | MOLT-4 leukemia 66.7% | SR leukemia 92.2% | OVCAR-8 ovarian 80% | OVCAR-5 ovarian 64.2% | OVCAR-4 ovarian 44.5% | SK-OV-3 ovarian 74.6% | OVCAR-3 ovarian 36.9% | HS 578T breast 69.7% | NCI/ADR-RES ovarian 53.1%
active: RPMI-8226 leukemia -7.69%

CC(=O)N1N=C(CCC(=O)c2nc3ccc([N+](=O)[O-])cc3[nH]2)OC1c1ccc(O)cc1 (centres undefined)
inactive: SK-MEL-2 melanoma 57.4% | EKVX NSCLC 92.5% | SN12C renal 109% | UO-31 renal 80.9% | TK-10 renal 113% | ACHN renal 106% | A498 renal 104% | CCRF-CEM leukemia 114% | RPMI-8226 leukemia 120% | OVCAR-8 ovarian 105% | OVCAR-5 ovarian 104% | OVCAR-4 ovarian 109% | SK-OV-3 ovarian 75.3% | IGROV1 ovarian 103% | OVCAR-3 ovarian 103% | HS 578T breast 104% | NCI/ADR-RES ovarian 99.9%

c1nc(SC2=NCCN2)c2[nH]cnc2n1
inactive: SK-MEL-2 melanoma 38.8% | EKVX NSCLC 88.7% | SN12C renal 78.7% | UO-31 renal 40.6% | TK-10 renal 22.6% | ACHN renal 54.2% | A498 renal 92.8% | MOLT-4 leukemia 16% | SR leukemia 22% | RPMI-8226 leukemia 29.2% | OVCAR-8 ovarian 41% | OVCAR-5 ovarian 48.5% | OVCAR-4 ovarian 61.7% | IGROV1 ovarian 64% | OVCAR-3 ovarian 30.8% | HS 578T breast 79.4% | NCI/ADR-RES ovarian 22.5%
active: SK-OV-3 ovarian 8.1%

c1ccc(OCC[P+](c2ccccc2)(c2ccccc2)c2ccccc2)cc1
active: SK-MEL-2 melanoma -16.2% | OVCAR-3 ovarian -31.5%
inactive: EKVX NSCLC 26.3% | SN12C renal 29.8% | UO-31 renal 63.5% | TK-10 renal 40.2% | ACHN renal 60.5% | A498 renal 74.2% | MOLT-4 leukemia 34.8% | SR leukemia 22.7% | RPMI-8226 leukemia 10.9% | OVCAR-8 ovarian 24.5% | OVCAR-5 ovarian 43.1% | OVCAR-4 ovarian 15.8% | SK-OV-3 ovarian 39.5% | NCI/ADR-RES ovarian 108%

CCn1cc(/C=C2\Oc3cc(OCC#N)ccc3C2=O)c2cc(OC)ccc21
inactive: SK-MEL-2 melanoma 37.5% | EKVX NSCLC 47.8% | SN12C renal 42.4% | UO-31 renal 45.7% | TK-10 renal 74.2% | ACHN renal 54.2% | A498 renal 62.4% | MOLT-4 leukemia 12.9% | SR leukemia 19.2% | RPMI-8226 leukemia 15.1% | OVCAR-8 ovarian 21% | OVCAR-5 ovarian 62.1% | OVCAR-4 ovarian 85.6% | SK-OV-3 ovarian 43.3% | IGROV1 ovarian 43.3% | HS 578T breast 29.4% | NCI/ADR-RES ovarian 11.2%
active: OVCAR-3 ovarian -6.84%

Clc1ccc(CN2COc3c(ccc4cccnc34)C2)cc1Cl
inactive: SK-MEL-2 melanoma 11.8% | SN12C renal 19.4% | TK-10 renal 25.9% | A498 renal 52.8% | OVCAR-4 ovarian 11.6% | SK-OV-3 ovarian 13.4% | HS 578T breast 55.4%
active: EKVX NSCLC 1.43% | UO-31 renal -55.4% | ACHN renal 4.57% | CCRF-CEM leukemia -11.1% | RPMI-8226 leukemia -19.3% | OVCAR-8 ovarian -24% | OVCAR-5 ovarian 5.97% | OVCAR-3 ovarian -1.22% | NCI/ADR-RES ovarian -19%

CCC(C)Nc1ccc(N)cc1 (centres undefined)
inactive: SN12C renal 10.5% | TK-10 renal 45.4% | ACHN renal 46% | A498 renal 91.9% | CCRF-CEM leukemia 12.8% | OVCAR-5 ovarian 74% | SK-OV-3 ovarian 38.5% | HS 578T breast 78.9% | NCI/ADR-RES ovarian 70.6%
active: SK-MEL-2 melanoma 7.8% | EKVX NSCLC 8.66% | UO-31 renal -2.85% | MOLT-4 leukemia -13.7% | RPMI-8226 leukemia -25.4% | OVCAR-4 ovarian -4.82% | OVCAR-3 ovarian -42.9%

N#Cc1c(N)nc(Cl)c(C#N)c1C(=O)c1ccccc1
active: SR leukemia -17.6% | RPMI-8226 leukemia -17.6%
inactive: SK-MEL-2 melanoma 19.4% | EKVX NSCLC 87.8% | SN12C renal 35.7% | UO-31 renal 32.4% | TK-10 renal 48.6% | A498 renal 108% | CCRF-CEM leukemia 10.2% | MOLT-4 leukemia 19.7% | OVCAR-8 ovarian 36.8% | OVCAR-5 ovarian 91.2% | OVCAR-4 ovarian 96.7% | SK-OV-3 ovarian 74.5% | IGROV1 ovarian 32.1% | OVCAR-3 ovarian 50.4% | HS 578T breast 71% | NCI/ADR-RES ovarian 81.4%
